Screens: PubChem BioAssay, National Center for Advancing Translational Sciences (NCATS)
Tau fibril ThT: qHTS for Inhibitors of Tau Fibril Formation, Thioflavin T Binding; Microtubule-associated protein tau (Homo sapiens), P10636; recombinant tau K18 P301L, heparin-induced fibrillization, ThT fluorescence; Potency, µM (top dose mostly 57.4 µM), hits mostly inhibitors; 270,000 compounds, 2.1% hits; AID 1460, 2008; also: nearly all actives have a fitted effect of over 55% in size
Target sequence (P10636 561-689 P618L limits assumed): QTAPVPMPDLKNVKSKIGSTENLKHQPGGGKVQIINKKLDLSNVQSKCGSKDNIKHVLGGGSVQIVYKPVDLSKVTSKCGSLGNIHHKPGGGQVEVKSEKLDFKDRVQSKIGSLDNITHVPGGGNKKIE
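Heparin-induced fibrillization of the P301L-mutant K18 repeat-domain fragment of human tau was followed by ThT binding in quantitative high-throughput format.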
TexasRed fluor: Total Fluorescence Counterscreen for Inhibitors of the Interaction of Thyroid Hormone Receptor and Steroid Receptor Coregulator 2. TRb/SRC2 Texas Red total fluorescence interference. 280,000 compounds, 0.29% hits. AID 1479, 2009. Potency, µM (titrated, usually from 106 µM); active = well fitted curve in either direction with a large enough effect; inconclusive = small, poorly fitted or top-dose-only effect
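Flags fluorescent or light-absorbing compounds by total fluorescence, S + 2P, at 555 nm excitation and 632 nm emission. Mixture: 20 nM Texas Red SRC2 peptide, 0.6 uM human TRb LBD, 1 uM T3, 5% DMSO; compound exposure 5 h at ambient temperature.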
Tau fibril FP: qHTS for Inhibitors of Tau Fibril Formation, Fluorescence Polarization | Microtubule-associated protein tau (Homo sapiens), P10636 | K18 P301L tau heparin fibrillization, Alexa594 FP, 6 h | Potency, µM (top dose mostly 57.7 µM), hits mostly inhibitors | 280,000 compounds, 0.39% hits; also: nearly all actives have a fitted effect of over 55% in size
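Steps: dispense K18 P301L tau (15 uM plus 0.24 uM Alexa 594 tracer, final) in pH 7 sodium acetate; add compound; add heparin (20 uM final); incubate 6 hr, 37 C; add ThT (30 uM final); after 1 hr ambient, read FP.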
TRb SRC2 PPI: qHTS for Inhibitors of the Interaction of Thyroid Hormone Receptor and Steroid Receptor Coregulator 2; AID 1469, 2008; Potency, µM (doses to about 106 µM), usual class: inhibitors; TRbeta-SRC2 peptide binding, fluorescence polarization; receptor liganded with 1 µM T3; 280,000 compounds, 0.065% hits; also: nearly all actives have a fitted effect of over 50% in size
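Decrease in fluorescence polarization of 20 nM Texas Red SRC2 coactivator peptide flagged inhibition of its binding to 0.6 uM TRb LBD; 1 uM T3 included, incubation 5 hr, ex 555/em 632 nm.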
Tau fluor counter: Counterscreen qHTS for Inhibitors of Tau Fibril Formation, Fluorescence Polarization; tau K18 P301L Alexa594 fluorescence, heparin fibrillization; Potency, µM (top dose mostly 57.7 µM); 280,000 compounds, 0.93% hits; AID 1463, 2008; also: nearly all actives have a fitted effect of over 55% in size
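Human tau K18 P301L (15 uM unlabeled, 0.24 uM Alexa 594-labeled) in 100 mM sodium acetate pH 7 with 20 uM heparin, 6 hr at 37 C. ThT 30 uM added, 1 hr ambient; Alexa 594 FP and total fluorescence read at 555/632 nm.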
Of the large screens only hits and unclear results are named; the others gave an inactive call; [ ] = remark or other dose. This is a sample that favours compounds with a hit; in the whole collection about 3% have one here. Unless noted, calls follow the shape of the dose curve; as a rule, active = well fitted curve in the direction sought with a large enough effect; inconclusive = small, poorly fitted or top-dose-only effect, or another doubt; inactive = no such curve, though single readings can be large; an effect the other way counts as inactive or inconclusive.

Cc1ccc(N2C(=O)[C@@H]3[C@H](C2=O)[C@H]2C=C(C(=O)c4ccccc4)C=CN2[C@@H]3C(=O)c2ccc(Cl)cc2)cc1	Tau fibril ThT inconclusive
O=C(Nc1ccccc1)Nc1nc(-c2ccccc2)cs1	Tau fibril FP inconclusive
COc1ccc(OC)c(CNC(=O)CCCn2nc(C)c3c(C)n(-c4ccc(C)cc4)nc3c2=O)c1	none
COc1ccc(Nc2nc(-c3cccs3)nc3ccccc23)c(OC)c1	Tau fibril ThT inconclusive, Tau fluor counter 10µM[quencher]
CN1/C(=C\C(=O)Nc2ccc(Cl)cc2)C(C)(C)c2ccccc21	Tau fibril ThT inconclusive, Tau fluor counter 13µM[quencher]
Cc1ccccc1NC(=O)C1CCN(S(=O)(=O)c2ccccc2)CC1	none
Cn1cccc1/C=C1\SC(=Nc2ccccc2)NC1=O	Tau fibril ThT 13µM, Tau fluor counter inconclusive
CC(C)(C)OC(=O)C1=NOC2(C=CC(=O)C=C2)C1	Tau fibril ThT 13µM, Tau fibril FP inconclusive
COc1ccc(C(=O)c2sc3nc(-c4ccccc4)ccc3c2N)cc1OC	Tau fluor counter inconclusive
COC(=O)c1ccc(-c2noc(CN(C)CCC3CCCCO3)n2)cc1 (stereo unspecified)	Tau fibril ThT 11.2µM
CC1=Nc2ccccc2/C1=C\c1sc(Nc2ccc(C)cc2)nc1O	Tau fibril ThT 7.94µM, Tau fibril FP inconclusive, Tau fluor counter 11.2µM[quencher]
Cc1ccc(NC(=S)NNC(=O)c2ccc(N3CCOCC3)c([N+](=O)[O-])c2)cc1Cl	Tau fibril ThT 11µM, Tau fibril FP inconclusive, Tau fluor counter inconclusive
CCOc1ccc(NC(=O)N2CCN(c3nnc(C)c4c(C)n(-c5ccccc5)nc34)CC2)cc1	TexasRed fluor 0.0005µM[quencher]
CCOC(=O)c1cccc(NC(=O)COc2ccc3c(C)cc(=O)oc3c2)c1	Tau fibril ThT inconclusive, Tau fibril FP inconclusive
COc1cccc(NC(=S)N(CCc2c(C)[nH]c3ccc(C)cc23)Cc2cccs2)c1	none
CCOC(=O)c1ccc(N2NC(=O)/C(=C/c3ccc(OC(=O)c4ccco4)c(OC)c3)C2=O)cc1	Tau fibril ThT 22µM, Tau fluor counter inconclusive
CCCCc1nc2c(c3c1C[C@H](C)OC3)CN(S(=O)(=O)CCCC)CC2	none
c1ccc(N2CCN(c3nnnn3-c3ccccc3)CC2)cc1	none
COc1ccc2cc(C(N)=O)c(=Nc3ccccc3)oc2c1	none
COc1ccccc1CNC(=O)CCCCn1c(=O)c2ccccc2n(CC(=O)Nc2cccc(Cl)c2)c1=O	Tau fibril ThT inconclusive, Tau fibril FP inconclusive, Tau fluor counter inconclusive
Cn1cccc1-c1nc2ccc(NC(=O)c3cccs3)cc2[nH]1	Tau fibril ThT 11µM, Tau fluor counter inconclusive
Cc1ccc(C(=O)Nc2ccccc2)cc1S(=O)(=O)Nc1ccc(Br)cc1	Tau fibril FP 15.8µM, Tau fluor counter inconclusive
Cc1cc(C)cc(Oc2cc(NC(=O)c3cn(C)nc3C)cc([N+](=O)[O-])c2)c1	Tau fibril FP inconclusive, Tau fluor counter 2.51µM[quencher]
CCOc1ccc(CC(=O)NNC(=S)Nc2ccc(OC)c(OC)c2)cc1	none
Cc1ccccc1NC(=O)c1cccc2nc3ccccc3nc12	Tau fibril ThT 8.9µM, Tau fibril FP inconclusive, Tau fluor counter inconclusive
O=C1NNC(c2ccccc2)=N/C1=C\c1ccccc1Cl	Tau fibril ThT inconclusive, Tau fibril FP inconclusive
O=S(=O)(Nc1cccc2cccnc12)c1ccc(Br)s1	none (no result: Tau fibril ThT, Tau fibril FP, Tau fluor counter)
CN(/N=C/c1ccc(O)cc1O)c1ncc(C(F)(F)F)cc1Cl	Tau fibril ThT inconclusive, Tau fluor counter 18µM[quencher]
O=C1NN(c2ccc(F)cc2)C(=O)/C1=C\c1cnn(-c2ccccc2)c1	none
N#C/C(=N/Nc1ccc(OC(F)(F)F)cc1)C(N)=S	Tau fibril ThT 6.31µM, Tau fluor counter inconclusive
COc1ccccc1NC(=O)C1CCN(c2ncnc3c2nc2n3CCCCC2)CC1	none
Cc1ccc(C(=O)NCCNc2ccc(Cl)cc2[N+](=O)[O-])o1	Tau fibril ThT 16µM
COc1ccc(/C=C/C(=O)c2ccc(Cl)s2)cc1O	Tau fibril ThT 7.94µM, Tau fibril FP inconclusive, Tau fluor counter inconclusive
